The record followed here is the supplement of paper PMC11060735.

Structures are written as SMILES. Several values for one entry are separate records, joined by “and”; a condition that tells them apart may be missing. Identical values can stand only once. Counter-ions that a name gives are not always drawn. Out of some 1,800 compounds screened, about 50 (3%) showed activity. Many of the other results were omitted from the sample, so actives are more common in it than they were. Unmarked numbers belong to inactive results.

For the experiment, the system named is mouse p16Ink4a+/- lung fibroblasts (INKBRITE, bleomycin-injured). Put plainly: percentage of GFP+ (p16Ink4a+) fibroblasts among all cells in well; higher = less depletion of p16Ink4a+ cells, active = 20 or less. The following applies: 1 µM; 3 days.
Regarding `CCC[C@H](NC(=O)/C(C#N)=C/c1cccc(Br)n1)c1ccccc1` [Degrasyn], the “percentage of GFP+” value is 13.1% (active).

Regarding `O=NO` [Sodium Nitrite], the “percentage of GFP+” value was 52.2%.

Regarding `O=C(O)COCCN1CCN(C(c2ccccc2)c2ccc(Cl)cc2)CC1` (configuration not stated) [Cetirizine], the “percentage of GFP+” value is 46.1%.

Regarding `COc1ccc(-c2ccc3c(N4CCOCC4)nc(N4C[C@@H](C)O[C@@H](C)C4)nc3n2)cc1CO`, the “percentage of GFP+” value is 23.7%.

In the case of `CCC(=O)N1CCN(c2ccc(-n3c(=O)ccc4cnc5ccc(-c6cnc7ccccc7c6)cc5c43)cc2C(F)(F)F)CC1` [Torin 1], the “percentage of GFP+” value was 46%.

As for `CC(=O)[C@]1(O)Cc2c(O)c3c(c(O)c2[C@@H](O[C@H]2C[C@H](N)[C@H](O)[C@H](C)O2)C1)C(=O)c1ccccc1C3=O` [Idarubicin, Idarubicin Hydrochloride], the “percentage of GFP+” value was 19.9% (active).

In the case of `COc1ccc2cccc(CCNC(C)=O)c2c1` [Agomelatine], the “percentage of GFP+” value was 39.1%.

For `O=C(/C=C/c1ccccc1)NC(NC(=S)Nc1ccc(Cl)cc1)C(Cl)(Cl)Cl` (configuration not stated), the “percentage of GFP+” value was 58.3%.

In the case of `COc1c(C)c(C(=O)c2ccc(N)c(C(=O)O)c2)n2ccccc12`, the “percentage of GFP+” value is 39%.

On to `CC(C)c1cc(-c2nnc(O)n2-c2ccc3c(ccn3C)c2)c(O)cc1O` [Ganetespib], for which the “percentage of GFP+” value is 4.48% (active).

Take `C=CCc1cc(OC)c(O)c(C(=O)NCCO)c1` [Alibendol]: the “percentage of GFP+” value was 42.5%.

`CC(C)C[C@H](NC(=O)CNC(=O)c1cc(Cl)ccc1Cl)B(O)O` [Ixazomib]: the “percentage of GFP+” value is 4.65% (active).

With `CNC(=O)c1cc(Oc2ccc(NC(=O)Nc3cc(C(C)(C)C)nn3-c3ccc4ncccc4c3)c(F)c2)ccn1` [Rebastinib], the “percentage of GFP+” value is 39.9%.

As to `CCCCCCCCCCCCCCCC(=O)OC1C(SC)OC(C(NC(=O)C2CC(CCC)CN2C)C(C)Cl)C(O)C1O` (configuration not stated) [Clindamycin palmitate HCl], the “percentage of GFP+” value is 45.8%.

For the compound `CN1CCN(CCOc2cc(OC3CCOCC3)c3c(Nc4c(Cl)ccc5c4OCO5)ncnc3c2)CC1` [Saracatinib], the “percentage of GFP+” value is 46.2%.

`C[C@@]1(c2cc(-c3cncnc3)c(F)cc2F)CCSC(N)=N1`: the “percentage of GFP+” value is 36.4%.

Turning to `CC[C@H](/C=C/[C@@H](C)[C@@H]1CC[C@H]2[C@@H]3CC=C4C[C@@H](O)CC[C@]4(C)[C@@H]3CC[C@@]21C)C(C)C` [Stigmasterol], the “percentage of GFP+” value was 44.8%.

Take `CN1CCN(CCCN2c3ccccc3Sc3ccc(C(F)(F)F)cc32)CC1` [Trifluoperazine]: the “percentage of GFP+” value was 52%.

On to `CN(C)Cc1ccc(S(=O)(=O)n2ccc(/C=C/C(=O)NO)c2)cc1` [Resminostat], for which the “percentage of GFP+” value is 37.1%.

With `Oc1ccc(/C=C/c2cc(O)cc(O)c2)cc1` [Resveratrol], the “percentage of GFP+” value is 42.8%.

In the case of `O=C(O)c1ccccc1` [Benzoic Acid], the “percentage of GFP+” value is 44.8%.

Regarding `O=C(/C=C/c1ccc(CN(CCO)CCc2c[nH]c3ccccc23)cc1)NO` [Dacinostat], the “percentage of GFP+” value is 4.88% (active).

On to `Cc1cnc(NC(=O)Nc2cc(Br)c(C)cc2OC[C@@H]2CNCCO2)cn1`, for which the “percentage of GFP+” value is 28.6%.

Take `COc1ccc(Cn2ccc3ccc(C(=O)NO)cc32)cc1`: the “percentage of GFP+” value was 47.2%.

For the compound `O=C1c2c(O)cccc2[C@H]([C@@H]2O[C@H](CO)[C@@H](O)[C@H](O)[C@H]2O)c2cc(CO)cc(O)c21` [Aloin], the “percentage of GFP+” value was 20.8%.

As to `COc1cc([C@@H]2c3cc4c(cc3[C@@H](O[C@@H]3O[C@@H]5CO[C@@H](c6cccs6)O[C@H]5[C@H](O)[C@H]3O)[C@H]3COC(=O)[C@H]23)OCO4)cc(OC)c1O` [Teniposide], the “percentage of GFP+” value is 21.1%.

As to `COc1ccc2c(c1)c(C1=C(c3c[nH]c4ccccc34)C(=O)NC1=O)cn2CCCN(C)C`, the “percentage of GFP+” value was 60.7%.

On to `CC/C(=C(\c1ccccc1)c1ccc(OCCN(C)C)cc1)c1ccccc1` [Tamoxifen], for which the “percentage of GFP+” value was 34.9%.

Regarding `CCNC(=O)c1noc(-c2cc(C(C)C)c(O)cc2O)c1-c1ccc(CN2CCOCC2)cc1` [Luminespib (NVP-AUY922)], the “percentage of GFP+” value is 6.33% (active).

Regarding `CC(C)C[C@H](NC(=O)[C@H](Cc1ccccc1)NC(=O)c1cnccn1)B(O)O` [Bortezomib], the “percentage of GFP+” value was 5.29% (active).

Regarding `COc1cc([C@@H]2c3cc4c(cc3[C@@H](O[C@@H]3O[C@@H]5CO[C@@H](C)O[C@H]5[C@H](O)[C@H]3O)[C@H]3COC(=O)[C@H]23)OCO4)cc(OC)c1O` [Etoposide], the “percentage of GFP+” value is 19.3% (active).

As for `CC(=O)O/N=C1/C(=O)N(Cc2cc(Cl)ccc2Cl)c2ccc(Cl)cc21`, the “percentage of GFP+” value was 51.6%.

Regarding `Cn1c(N2CCCCS2(=O)=O)nc(C(=O)NCc2ccc(F)cc2)c(O)c1=O`, the “percentage of GFP+” value is 26.4%.

Regarding `CC(C)C[C@@H](C=O)NC(=O)[C@H](CC(C)C)NC(=O)[C@H](CC(C)C)NC(=O)OCc1ccccc1`, the “percentage of GFP+” value was 7.69% (active).

As to `CC[C@]1(O)C[C@@H]2CN(CCc3c([nH]c4ccccc34)[C@@](C(=O)OC)(c3cc4c(cc3OC)N(C)[C@@H]3C45CCN4CC=C[C@](CC)([C@H]45)[C@@H](OC(C)=O)[C@]3(O)C(=O)OC)C2)C1` (some centres not stated) [Vinblastine], the “percentage of GFP+” value was 24.8%.

On to `Cc1cccc(C)c1OCC(C)N` (configuration not stated) [Mexiletine], for which the “percentage of GFP+” value was 46%.

As to `COc1ccc(NS(=O)(=O)c2sc3ccc(Cl)cc3c2C)cc1N1CCNCC1`, the “percentage of GFP+” value is 59.1%.

Consider `C[C@H](NC(=O)/C(C#N)=C/c1cccc(Br)n1)c1ccccc1`, for which the “percentage of GFP+” value is 43%.

`C[C@@H](Oc1cc(-n2cnc3ccc(CN4CCN(C)CC4)cc32)sc1C(N)=O)c1ccccc1C(F)(F)F`: the “percentage of GFP+” value is 27.8%.

As to `CN(C)CCOC(c1ccccc1)c1ccccc1` [Diphenhydramine], the “percentage of GFP+” value is 47.9%.

With `Nc1ccccc1NC(=O)c1ccc(CNc2nccc(-c3cccnc3)n2)cc1` [Mocetinostat], the “percentage of GFP+” value was 12.6% (active).

In the case of `N#CC[C@H](C1CCCC1)n1cc(-c2ncnc3[nH]ccc23)cn1` [Ruxolitinib], the “percentage of GFP+” value is 44.6%.

For the compound `COc1cc2nc(N3CCN(C(=O)C4COc5ccccc5O4)CC3)nc(N)c2cc1OC` (configuration not stated) [Doxazosin], the “percentage of GFP+” value is 44.1%.

As for `OC1(c2ccc(Cl)c(C(F)(F)F)c2)CCN(CCCC(c2ccc(F)cc2)c2ccc(F)cc2)CC1` [Penfluridol], the “percentage of GFP+” value was 55.9%.

`CCCCN(Cc1ccc(C(=O)NO)cc1)C(=O)Nc1ccccc1` [Nexturastat A]: the “percentage of GFP+” value was 47.5%.

Regarding `O=C(O)c1cc(N=Nc2ccc(O)c(C(=O)O)c2)ccc1O` [Olsalazine], the “percentage of GFP+” value is 43.3%.

For the compound `Nc1ccn([C@@H]2O[C@H](CO)[C@@H](O)[C@@H]2O)c(=O)n1` [Cytarabine], the “percentage of GFP+” value was 26.8%.

Turning to `Nc1nc(Cl)nc2c1ncn2[C@@H]1O[C@H](CO)[C@@H](O)[C@@H]1F` [Clofarabine], the “percentage of GFP+” value is 35.5%.

With `N=C(N)N/N=C/c1c(Cl)cccc1Cl` [Guanabenz], the “percentage of GFP+” value is 49.3%.

For `Cc1ccc(NC(=O)c2ccc(CN3CCN(C)CC3)cc2)cc1Nc1nccc(-c2cccnc2)n1` [Imatinib, Imatinib Mesylate], the “percentage of GFP+” value was 32.5% and 39%.

Turning to `N=C(N)NC(=O)c1nc(Cl)c(N)nc1N` [Amiloride], the “percentage of GFP+” value was 33.1%.

As to `CN1c2cc(O)c(N=NC(N)=O)cc2CC1S(=O)(=O)O` (configuration not stated) [Carbazochrome sodium sulfonate], the “percentage of GFP+” value is 43%.

Take `CC(C)OC(=O)OCOP(=O)(CO[C@H](C)Cn1cnc2c(N)ncnc21)OCOC(=O)OC(C)C` [Tenofovir Disoproxil]: the “percentage of GFP+” value is 37.9%.

As to `CC(C)(C)c1cc(/C=C(\C#N)C(N)=S)cc(C(C)(C)C)c1O` [Tyrphostin], the “percentage of GFP+” value was 50.3%.

For `CC(C)c1c(C(=O)Nc2ccccc2)c(-c2ccccc2)c(-c2ccc(F)cc2)n1CC[C@@H](O)C[C@@H](O)CC(=O)O` [Atorvastatin], the “percentage of GFP+” value is 41.6%.

With `COC(=O)[C@H](c1ccccc1Cl)N1CCc2sccc2C1` [Clopidogrel], the “percentage of GFP+” value was 36.5%.

Turning to `COC(=O)C1=C(C)N=C(C)/C(=C(/O)OC)C1c1ccccc1[N+](=O)[O-]` (configuration not stated) [Nifedipine], the “percentage of GFP+” value was 34.3%.

As to `C#Cc1cccc(Nc2ncnc3cc(OCCOC)c(OCCOC)cc23)c1` [Erlotinib], the “percentage of GFP+” value was 7.35% (active).

With `CC[C@@H](C)Nc1cc(C(=O)NC2CC3CCC(C2)N3c2ccc(C(=O)C3CC3)cn2)c(C)cc1C(N)=O` (some centres not stated), the “percentage of GFP+” value was 5.49% (active).

For `Cc1cc(N2CCOCC2)ccc1Nc1nc(NC2CCCCC2)c2[nH]cnc2n1`, the “percentage of GFP+” value was 33.6%.

Turning to `COc1ccc([C@@H]2CC(=O)c3c(O)cc(O)cc3O2)cc1O` [Hesperetin], the “percentage of GFP+” value was 47.8%.

`CC[C@H](C)[C@H]1O[C@]2(CC[C@@H]1C)C[C@@H]1C[C@@H](C/C=C(\C)[C@@H](O[C@H]3C[C@H](OC)[C@@H](O[C@H]4C[C@H](OC)[C@@H](O)[C@H](C)O4)[C@H](C)O3)[C@@H](C)/C=C/C=C3\CO[C@@H]4[C@H](O)C(C)=C[C@@H](C(=O)O1)[C@]34O)O2` [Ivermectin]: the “percentage of GFP+” value is 37.9%.
